PubChem BioAssay AID720504 (National Center for Advancing Translational Sciences (NCATS), 2013)
About 10,000 (2.8%) of roughly 360,000 compounds were called active. Inconclusive results (about 4%) are left out. The full list was thinned out, with actives kept by preference. A number with no mark means an inactive call. Calls come from the whole dose curve; as a rule, active = well fitted inhibition curve with a large enough effect; inconclusive = small, poorly fitted or top-dose-only effect; inactive = flat fitted curve, though single readings scatter.
% is set by controls: 0 for no effect and ±100 for the full control effect; potency is the fitted concentration of half-maximal effect.
Note: nearly all actives have a fitted effect of over 65% in size.
Throughout, for max response, negative = inhibition: series mostly up to about 57 µM.

Each molecule was assayed against Serine/threonine-protein kinase PLK1 (Homo sapiens) (UniProt P53350) (assay: qHTS for Inhibitors of PLK1-PDB (polo-like kinase 1 - polo-box domain): Primary Screen). Settings: Plk1 PBD binding of FITC phosphopeptide, fluorescence polarization.
Serine/threonine-protein kinase PLK1 (Homo sapiens), sequence (P53350 whole entry, looked up, the tested form may be a part): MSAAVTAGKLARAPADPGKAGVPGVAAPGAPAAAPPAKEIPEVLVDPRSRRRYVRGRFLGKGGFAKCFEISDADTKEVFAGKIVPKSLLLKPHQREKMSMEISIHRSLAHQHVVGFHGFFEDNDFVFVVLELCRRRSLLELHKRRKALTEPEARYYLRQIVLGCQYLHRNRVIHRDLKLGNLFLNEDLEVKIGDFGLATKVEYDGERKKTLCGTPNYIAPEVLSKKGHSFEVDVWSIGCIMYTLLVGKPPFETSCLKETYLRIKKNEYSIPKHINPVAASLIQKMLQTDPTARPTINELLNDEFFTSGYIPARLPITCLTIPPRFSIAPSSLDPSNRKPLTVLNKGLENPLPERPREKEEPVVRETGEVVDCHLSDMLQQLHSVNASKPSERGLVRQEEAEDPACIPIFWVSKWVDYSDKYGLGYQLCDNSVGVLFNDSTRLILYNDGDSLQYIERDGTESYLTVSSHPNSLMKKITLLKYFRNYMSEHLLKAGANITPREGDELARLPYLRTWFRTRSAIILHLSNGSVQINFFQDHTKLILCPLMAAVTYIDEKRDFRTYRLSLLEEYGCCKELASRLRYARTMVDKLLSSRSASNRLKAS
`CC1(C(=O)Nc2ccc3c(c2)OCCO3)CN(S(C)(=O)=O)CC(=O)N1Cc1cccc(F)c1` (stereo not drawn) gave a max response, negative = inhibition of -14.7%.
`CS(=O)(=O)c1cccc(-c2ccc3nncn3c2)c1` was tested, and the max response, negative = inhibition was -8.79%.
Work on `CC/S(CC1CC1(Cl)Cl)=N\S(=O)(=O)c1ccc(C)cc1` (stereo not drawn) yielded a max response, negative = inhibition of -0.46%.
With `Cc1ccc(S(=O)(=O)/N=C(/Nc2ccc3[nH]c(=O)[nH]c3c2)c2ccccc2)cc1` the max response, negative = inhibition was -15.4%.
`COc1cccc(-c2nc3nc(C)cc(C)n3c2NC2CCCCC2)c1` gave a max response, negative = inhibition of -13.3%.
For `COc1ccc(Cl)cc1-n1c(=S)sc2c(=O)n(-c3ccc(F)cc3)c(SCC(=O)O)nc21`, the Potency was 23.8 µM (active).
With `COc1ccc(C2CC(c3cccs3)=NN2C(=O)CSc2nncs2)cc1OC` (stereo not drawn) the max response, negative = inhibition was -11.3%.
Work on `Cc1ccn(CC(=O)NC2CCCN(Cc3ccccc3F)C2)n1` (stereo not drawn) yielded a max response, negative = inhibition of -1.67%.
For `COc1cc(/C=N/NC(=S)Nc2cccnc2)cc(OC)c1O`, the max response, negative = inhibition was -21%.
With `CCC(C(=O)NCc1cccnc1)n1nc(C)c2sc3ccccc3c2c1=O` (stereo not drawn) the Potency was 26.7 µM (active).
Molecule `Cc1[nH]c2ccccc2c1C(=O)CN1CC(C)CC(C)C1` (stereo not drawn) has a max response, negative = inhibition of -9.93%.
`COc1ccccc1Cc1c(-c2ccc(Cl)cc2)nc2c3ccccc3ccn12` gave a max response, negative = inhibition of -5.7%.
In the case of `COc1ccc(CNC(=O)CSc2n[nH]c(N)n2)cc1OC`, the max response, negative = inhibition was -18.3%.
`CC(C)C[C@@H]1COc2cc(N3CCC[C@@H]3CO)ccc2S(=O)(=O)N1` gave a max response, negative = inhibition of 2.66%.
With `COc1ccc(CCNC(=O)CN(c2ccccc2)S(=O)(=O)c2ccccc2)cc1` the max response, negative = inhibition was -1.56%.
With `COc1ccc(C(C)C)cc1-c1ccc2nncn2c1` the max response, negative = inhibition was -3.26%.
In the case of `COc1ccc([C@H]2CC(=O)C=C(c3ccc(CO)cc3)C2)cc1`, the Potency was 23.8 µM (active).
Molecule `Cc1ccc(-n2nc3c(=O)n(C(C)C(=O)NCc4ccc5c(c4)OCO5)nc(C)c3c2C)cc1` (stereo not drawn) has a max response, negative = inhibition of -18.3%.
For `O=C(Nc1cc(Br)ccc1F)c1nc[nH]c1C(=O)NCc1ccccc1`, the max response, negative = inhibition was -13.2%.
`COc1cc(OC)c(C(=O)NCc2ccc3c(c2)OCO3)cc1OC` showed a max response, negative = inhibition of -15%.
In the case of `COc1ccc(C(=O)N2CCCN(C)CC2)c(OC)c1`, the max response, negative = inhibition was 1.15%.
`CCOc1cc(C=NNC(=O)CCCC(=O)NN=Cc2ccc(O)c(OCC)c2)ccc1O` gave a max response, negative = inhibition of -0.399%.
With `Cc1cccc(C)c1-n1nnnc1C1(C)CCC(=O)N1CCOc1ccccc1` (stereo not drawn) the max response, negative = inhibition was -8.78%.
Work on `COC(=O)[C@]12CCCCC=C1N(Cc1cccc3ccccc13)C(=O)[C@H](CC(=O)N1CCOCC1)C2` yielded a max response, negative = inhibition of -13.4%.
`Nc1ccc(C(=O)N2CCN(S(=O)(=O)c3ccc(Cl)cc3)CC2)cc1[N+](=O)[O-]` showed a max response, negative = inhibition of -9.21%.
With `COc1ccc(NC(=O)C2(C)Cc3c(-c4cccc(NC(C)=O)c4)ccnc3O2)cc1OC` (stereo not drawn) the max response, negative = inhibition was -12.3%.
`CC1(C)OC(=O)C2=C(C[C@@H](C3CCCC3)O[C@@H]2c2ccc(Cl)cc2)O1` showed a max response, negative = inhibition of 2.05%.
`CCc1ccc(OC2(C)CCN(CCOc3ccc(C)cc3)C2)cc1` (stereo not drawn) gave a max response, negative = inhibition of 0.495%.
In the case of `CSc1nc(C)cc(SC(C(C)=O)C(=O)Nc2ccccc2)n1` (stereo not drawn), the Potency was 26.7 µM (active).
With `COc1ccc(N2C(=O)CC(SC(C)C)C2=O)cc1` (stereo not drawn) the max response, negative = inhibition was -4.56%.
With `COc1ccc(C(=O)c2c(C)c(CCC#N)n3ccccc23)c(OC)c1` the Potency was 29.9 µM (active).
With `O=C(NNC(=S)Nc1ccc(Br)cc1Cl)c1ccco1` the max response, negative = inhibition was -12.7%.
`CCCCCn1c(SCCC(C)C)nc2c1c(=O)[nH]c(=O)n2C` was tested, and the Potency was 23.8 µM (active).
For `CCN(C(=O)CN1CCN(Cc2ccccc2)CC1)c1c(N)n(Cc2ccccc2)c(=O)[nH]c1=O`, the Potency was 23.8 µM (active).
`CCCc1ccc(-c2c(C)sc(NC(=O)c3ccnn3C)c2C#N)cc1` was tested, and the Potency was 10.6 µM (active).
With `O=C1/C(=C\c2ccc([N+](=O)[O-])cc2)CS(=O)(=O)C/C1=C/c1ccc([N+](=O)[O-])cc1` the Potency was 4.23 µM (active).
In the case of `O=C(C1CC(=O)N(c2ccc(F)cc2)C1)N1CCN(c2ccccc2)CC1` (stereo not drawn), the Potency was 18.9 µM (active).
`CN(C)CCn1c(=S)[nH]c2ccc(Cl)cc2c1=O` showed a max response, negative = inhibition of -5.51%.
`CCOC(=O)N1CCN(C(=O)C(=O)Nc2sc3c(c2C#N)CC(C)(C)OC3)CC1` was tested, and the max response, negative = inhibition was -23.2%.
`O=c1[nH]c2ccccc2s1` showed a max response, negative = inhibition of -9.39%.
`COc1ccc([C@H]2N[C@]3(CCCN(Cc4ccco4)C3=O)[C@H]3C(=O)N(C)C(=O)[C@@H]23)cc1` gave a max response, negative = inhibition of -10.5%.
For `COc1ccc(C(O)C(O)(C(=O)OC(C)C)c2ccc(C)cc2)cc1` (stereo not drawn), the max response, negative = inhibition was -13.4%.
Work on `C=CCN1CCN(c2ccncc2S(=O)(=O)N2CCN(C)CC2)CC1` yielded a max response, negative = inhibition of -10.5%.
For `COCCCn1c(=O)/c(=C/c2ccccc2OC(C)C)s/c1=C(\C#N)C(=O)Nc1ccc(C(=O)O)cc1`, the max response, negative = inhibition was -29.5%.
With `COCCCNC(=O)CN1CCN(Cc2ccccc2Cl)C1=O` the max response, negative = inhibition was -7.04%.
With `Cc1cccc(C)c1NC(=O)CNC(=O)c1ccc(N2CCOCC2)c([N+](=O)[O-])c1` the max response, negative = inhibition was -13.7%.
In the case of `O=C(Nc1nnc([C@H]2C[C@H](O)[C@@H](CO)O2)s1)c1cccc(Cl)c1`, the max response, negative = inhibition was -11.4%.
`CCOc1cc(/C=N/NC(=O)c2ccncc2)cc(Br)c1O` showed a max response, negative = inhibition of -2.72%.
For `CN1OC[C@@H]2CN(C(=O)c3ccc(-c4ccccc4)cc3)[C@H](c3ccc(-c4cccc(F)c4)cc3)C[C@@H]21`, the max response, negative = inhibition was -8.48%.
In the case of `Cc1c(C)c2cc3c4c(oc3c(C)c2oc1=O)CCCC4`, the max response, negative = inhibition was -0.836%.
In the case of `Cc1ccc2nc(N3C(=O)C(O)=C(C(=O)c4ccco4)C3c3cccc(O)c3)sc2c1` (stereo not drawn), the Potency was 18.9 µM (active).
`COc1ccc(NC2CCCN(C(=O)c3ccccc3-c3ncc[nH]3)C2)cc1` (stereo not drawn) was tested, and the max response, negative = inhibition was -9.12%.
Molecule `CN(C)c1nc(NN)nc(Nc2ccc(F)cc2)n1` has a max response, negative = inhibition of 4.54%.
In the case of `Cc1ccc([C@H]2N[C@]3(CCCN(Cc4ccccc4)C3=O)[C@H]3C(=O)N(Cc4ccccc4)C(=O)[C@@H]23)cc1`, the max response, negative = inhibition was 5.77%.
`CN(C)C(CNC(=O)c1cc(Br)c(Br)s1)c1ccco1` (stereo not drawn) was tested, and the max response, negative = inhibition was -5.95%.
`Cc1cccc(C)c1Cn1c(C)c(C(=O)NCc2cccc(Cl)c2)sc1=O` showed a max response, negative = inhibition of -19.8%.
With `O=c1[nH][nH]c2c1[C@H](c1ccc(Cl)cc1)O[C@H](CCc1ccccc1)C2` the max response, negative = inhibition was -16.9%.
For `CCOC(=O)c1sc(=S)n2c1[nH]c(=O)c1ccc(C(=O)OC)cc12`, the Potency was 6.7 µM (active).
